TDP1 cell noCPT: qHTS for Inhibitors of human tyrosyl-DNA phosphodiesterase 1 (TDP1): qHTS in cells in absence of CPT. AID 686978, 2013. DT40 Tdp1-/- hTDP1 cells, no CPT, ATP luminescence, 48 h. actives 15% (n = 420,000). Potency, µM (doses to about 46.2 µM), for the others: top-dose activity change, negative = growth inhibition, hits mostly inhibitors; further: on the % scale 0 is the no-effect control and ±100 the full control effect; nearly all actives have a fitted effect of over 55% in size
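DT40 Tdp1-/-;hTDP1 cells, no CPT (DMSO vehicle only), 400 cells/well; compounds pin-transferred; ≥48 hr, 37 °C; CellTiter-Glo 30 min RT dark, luminescence read.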
TDP1 block: qHTS Assay for Inhibitors of Tyrosyl-DNA Phosphodiesterase (TDP1); Potency, µM (titrated, usually from 130 µM), without a hit: at the top dose activity change, negative = inhibition, actives largely listed as inhibitors; recombinant TDP1, AlphaScreen DNA substrate cleavage; AID 485290, 2010; actives 0.28% (n = 350,000); further: on the % scale 0 is the no-effect control and ±100 the full control effect; nearly all actives have a fitted effect of over 40% in size
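AlphaScreen read-out: signal falls as enzyme removes the 3' tyrosine-FITC from a 5'-biotinylated DNA oligo (15 nM, 5 min, RT). Enzyme was E. coli-made recombinant Tdp1 at 1 nM, exposed to compound for 15 min beforehand; beads 10 ug/ml, 10 min.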
ClpP mod: qHTS Assay for Activators of ClpP; ATP-dependent Clp protease proteolytic subunit (Bacillus subtilis (strain 168)), P80244; purified B. subtilis ClpP, FRET peptide cleavage, 20 min; Potency, µM (doses to about 57.5 µM), inactives show at the highest dose activity change, negative = active; actives 1.9% (n = 340,000); AID 651965, 2013; active means well fitted falling curve with a large enough effect; inconclusive means small, poorly fitted or top-dose-only effect; inactive means no such curve, though single readings can be large or run the other way; further: the source files actives as falling curves though it sought activators and does not explain the sign; nearly all actives have a fitted effect of over 65% in size
Target sequence (P80244 whole entry, looked up): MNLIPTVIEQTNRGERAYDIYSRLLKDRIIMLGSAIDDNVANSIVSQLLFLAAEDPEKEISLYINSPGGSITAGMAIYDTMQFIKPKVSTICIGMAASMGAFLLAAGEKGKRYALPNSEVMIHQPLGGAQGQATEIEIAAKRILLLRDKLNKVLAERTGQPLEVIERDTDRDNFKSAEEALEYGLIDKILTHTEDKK
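Buffer: 100 mM Tris/HCl pH8, 100 mM KCl, 0.05% low protease BSA, 2.5% glycerol, 0.01% Tween-20. ClpP 10 microg/mL final; 20 min RT; delta FRET normalized to ADEP and DMSO controls.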
TDP1 cell CPT: qHTS for Inhibitors of human tyrosyl-DNA phosphodiesterase 1 (TDP1): qHTS in cells in presence of CPT. chicken DT40 Tdp1-/-;hTDP1 cells + 20 nM CPT, ATP luminescence, 48 h. Potency, µM (titrated, usually from 46.2 µM), inactives show at the highest dose activity change, negative = growth inhibition, most hits filed as inhibitors. actives 12% (n = 420,000). AID 686979, 2013; further: on the % scale 0 is the no-effect control and ±100 the full control effect; nearly all actives have a fitted effect of over 55% in size
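Cell growth measured by CellTiter-Glo luminescence after a minimum 48 h, 37 C compound exposure with 20 nM CPT in Tdp1-knockout DT40 cells stably expressing hTDP1, seeded 400/well; qHTS titration format.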
Starred values were filed as active, the others as inactive; ? = inconclusive; nt = no result given; [ ] = another dose, or the depositor's remark. In the library only some 17% were active in any assay of this set; here they are far more common. Unless noted, the call rests on the fitted dose curve; in most records, active means well fitted curve in the direction sought with a large enough effect; inconclusive means small, poorly fitted or top-dose-only effect, or another doubt; inactive means no such curve, though single readings can be large; an effect the other way counts as inactive or inconclusive. Potency means the concentration at half of the fitted maximal effect.

SMILES	TDP1 cell noCPT	TDP1 block	ClpP mod	TDP1 cell CPT
COc1ccccc1CNC(=O)c1ccc(-c2nc(CS(=O)c3ccc(C)cc3)c(C)o2)cc1 (centres undefined)	13µM*	14.1%	-12.7%	?
CCOc1ccc(OCC)c(NC(=O)c2cnc3c(-c4ccccc4)c(C)nn3c2C)c1	?	3.2%	3.6%	?
O=C(c1ccccc1Br)N1CCN(c2ccc([N+](=O)[O-])c(N3CCOCC3)c2)CC1	-15.6%	5.4%	0.5%	-15.8%
O=C(NCC1(c2ccccc2)CCCC1)c1ccccc1Br	?	2.7%	nt	16.4µM*
Cn1c(=O)n(C)c2cc([N+](=O)[O-])c(N3CCN(C(=O)c4ccccc4Br)CC3)cc21	20.6µM*	5.4%	nt	?
CCN(CC)C(=O)Cn1nc(-c2ccc(Cl)cc2)c2ccccc2c1=O	-26.5%	nt	nt	-24.9%
COc1ccc(-c2nc(NC(=O)c3ccco3)sc2C)cc1	23.1µM*	nt	-10.1%	20.6µM*
CN(C)c1ccc(/C=C2\c3ccccc3-c3ccc(N(C)C)cc32)cc1	?	nt	-0.3%	-3.9%
CCCC(=O)NC(c1ccc(C)cc1)c1ccc2cccnc2c1O (centres undefined)	1.16µM*	3.1%	nt	2.31µM*
CCCC12CN3CC(C)(CN(C1)C3c1cn(C)c3ccccc13)C2=O (centres undefined)	?	7.0%	-2.2%	?
COc1ccc(C(=O)NCC(c2ccc3c(c2)OCO3)N2CCOCC2)cc1OC (centres undefined)	?	1.1%	1.5%	-23.4%
Nc1nc2ccc(Cl)cc2cc1C(=O)NCCc1ccc(Cl)cc1Cl	?	nt	-14.2%	?
COc1ccc(CCNC(=O)c2ccc(N(C)S(=O)(=O)c3ccccc3)cc2)cc1	?	0.6%	nt	?
O=C(CSc1nc(=O)n2cc(Cl)ccc2n1)NCCc1ccccc1	-7.1%	nt	-10.4%	-12.3%
CCOc1ccc(NC2=CC(=O)C(=O)c3ccccc32)cc1	3.26µM*	nt	1.3%	2.31µM*
Cc1oc(-c2cccc(NC(=O)c3ccccn3)c2)nc1CNC(=O)c1ccc(C(F)(F)F)cc1	-24.4%	nt	nt	-0.4%[9.04 µM]
Cc1nnc(SCC(=O)NCc2ccccc2F)c2nn(-c3ccc(Cl)cc3)c(C)c12	8.2µM*	2.8%	-8.9%	13µM*
Cc1ccccc1OCC(=O)N/N=C1\CC(=O)CC(C)(C)C1	0.7%	2.8%	-1.3%	-13.9%
O=C(NCCc1ccc(Cl)cc1)C1CCN(S(=O)(=O)N2CCCCC2)CC1	?	3.1%	-0.9%	?
CN(C)CCN(C(=O)c1ccc2c(c1)OCCO2)c1nc2ccc(Cl)cc2s1	?	2.3%	nt	?
NC(=O)CC(NC(=O)c1ccccc1)c1ccc(NCCN2CCCCC2)c([N+](=O)[O-])c1 (centres undefined)	-21.7%	nt	1.3%	-1.4%
CC1CC(C)CN(C(=O)CSc2ncnc3sccc23)C1 (centres undefined)	-13.6%	0.8%	0.6%	-12.3%
CCOC(=O)c1cccc(NC(=O)c2ccc3c(Cl)c4c(nc3c2)CCC4)c1	29.1µM*	3.8%	-5.9%	?
CCOc1ccc(S(=O)(=O)Nc2ccc(C(=O)N3CCCC3)cc2)cc1	-3.5%	3.5%	-1.4%	-10.4%
Cc1ccc(-c2csc(NC(=O)CSc3nc(C)cc(=O)[nH]3)n2)cc1	18.4µM*	6.6%	0.6%	18.4µM*
CC1C(=O)N(Cc2cn(CCC3OCCCO3)nn2)CCS(=O)(=O)N1Cc1ccc(-c2ccc(Cl)c(Cl)c2)cc1 (centres undefined)	3.66µM*	nt	0.2%	4.11µM*
COCc1cn(CC[C@@H]2CC[C@@H](NC(=O)Nc3ccc4c(c3)OCO4)[C@@H](CO)O2)nn1	-1.9%	nt	-2.3%	3.7%
COc1ccccc1NC(=O)C1=C(C)Nc2nc(-c3ccco3)nn2C1c1cccc(C)c1 (centres undefined)	?	nt	-0.1%	18.4µM*
COc1ccc(C2NC(=O)c3ccccc3N2)c(OC)c1OC (centres undefined)	?	nt	4.5%	?

Assay outcomes (PubChem BioAssay)
